Test results reported in ChEMBL document CHEMBL3988442, “University of Dundee, Small-Polar-MMV Screening Library” (2021).
For part of these data: Results with a measured potency or affinity are listed apart.

The molecules below were run against T1, Ubiquitin-activating enzyme e1, putative (Leishmania donovani (strain BPK282A1)) (UniProt E9BSI1) (assay: Leishmania donovani Ubiquitin Activating Enzyme (LdE1)). Details: 30 µM.
T1 sequence (whole entry): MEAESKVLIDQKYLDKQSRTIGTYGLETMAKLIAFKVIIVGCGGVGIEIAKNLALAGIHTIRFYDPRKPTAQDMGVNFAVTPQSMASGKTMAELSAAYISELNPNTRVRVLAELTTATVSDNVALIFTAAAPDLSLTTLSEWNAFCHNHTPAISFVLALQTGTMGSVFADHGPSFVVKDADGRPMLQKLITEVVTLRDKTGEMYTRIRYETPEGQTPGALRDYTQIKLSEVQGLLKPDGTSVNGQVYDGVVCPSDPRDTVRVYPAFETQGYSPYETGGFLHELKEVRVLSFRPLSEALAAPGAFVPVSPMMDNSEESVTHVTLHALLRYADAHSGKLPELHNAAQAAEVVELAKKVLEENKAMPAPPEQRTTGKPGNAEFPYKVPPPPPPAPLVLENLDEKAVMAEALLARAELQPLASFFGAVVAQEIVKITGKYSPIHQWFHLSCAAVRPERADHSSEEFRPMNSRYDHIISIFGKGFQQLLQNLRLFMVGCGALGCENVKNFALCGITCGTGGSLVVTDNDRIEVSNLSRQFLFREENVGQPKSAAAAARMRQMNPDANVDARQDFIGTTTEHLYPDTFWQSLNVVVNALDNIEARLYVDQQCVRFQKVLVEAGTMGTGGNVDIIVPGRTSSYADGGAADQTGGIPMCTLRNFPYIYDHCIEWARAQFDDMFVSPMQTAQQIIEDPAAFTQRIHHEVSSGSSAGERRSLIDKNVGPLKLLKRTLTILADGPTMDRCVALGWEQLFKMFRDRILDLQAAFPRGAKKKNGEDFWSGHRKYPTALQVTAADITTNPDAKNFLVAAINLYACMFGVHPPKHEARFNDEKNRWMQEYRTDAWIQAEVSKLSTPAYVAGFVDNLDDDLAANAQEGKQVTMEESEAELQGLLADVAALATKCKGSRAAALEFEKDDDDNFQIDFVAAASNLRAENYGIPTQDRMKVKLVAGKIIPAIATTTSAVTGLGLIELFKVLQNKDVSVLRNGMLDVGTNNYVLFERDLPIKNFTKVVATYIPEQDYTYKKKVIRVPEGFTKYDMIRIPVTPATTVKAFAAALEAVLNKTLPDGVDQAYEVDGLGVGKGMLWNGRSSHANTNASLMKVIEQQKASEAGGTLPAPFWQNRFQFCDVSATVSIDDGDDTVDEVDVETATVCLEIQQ
Assay type: functional
Parameters: scale not given: direction of the effect not stated beside the values
`CCc1noc(C(C)N2CCN(Cc3nnc(C4CC4)o3)CC2)n1` (stereo not drawn) was tested, and the Percent Effect was 2.67%. `CN(C)CCN1CCCC12CCN(C(=O)c1cnccn1)CC2` showed a Percent Effect of 11.7%. `CC(C)(C)c1n[nH]c(C2CN(C(=O)CCc3cscn3)CCO2)n1` (stereo not drawn) showed a Percent Effect of 7.69%. With `Cc1nn2cccnc2c1C(=O)N1CCCC(n2ccnc2)C1` (stereo not drawn) the Percent Effect was 13.3%. `Cc1ccc2oc(C(=O)N3CCCC(c4noc(C)n4)C3)cc2n1` (stereo not drawn) showed a Percent Effect of 5.13%. In the case of `CN1CC(c2ccccc2)CC12CCN(C(=O)c1c(Cl)cnn1C)CC2` (stereo not drawn), the Percent Effect is reported as 5.41%. `O=C(NCC1CC1)C1CCC2(CCN(C(=O)c3ccccn3)CC2)O1` (stereo not drawn) showed a Percent Effect of 1.3%. `CC(C)CN1CCN(C(=O)NCc2cccnc2-n2cccn2)CC1` showed a Percent Effect of 16%. In the case of `Fc1ccc(-c2n[nH]cc2-c2ccnc(NCCN3CCCC3)n2)cc1`, the Percent Effect is reported as 8%. Work on `NCc1cn(-c2ccccc2C(=O)NCc2ccccc2)cn1` yielded a Percent Effect of 14.7%. Molecule `CC(C)CCC(=O)NC(C)c1nnc2n1CCCCC2` (stereo not drawn) has a Percent Effect of 10.4%. With `CC(=O)N1CCCC1c1cc(N2CCN(C3CCCC3)CC2)cc(C)n1` (stereo not drawn) the Percent Effect was 17.3%. `O=C1CCC(C(=O)NCc2nn(-c3ccccc3)c3c2CCC3)CN1` (stereo not drawn) was tested, and the Percent Effect was 5.13%. With `COc1ccc(CNCc2ccc(N3CCCCC3)nc2)cc1OC` the Percent Effect was 15.4%. For `CN1CC(=O)N(c2cnn(C)c2)CC12CCN(C(=O)c1ccsc1)C2` (stereo not drawn), the Percent Effect was 1.3%. With `CCN(C)c1ncnc2c1CCN(Cc1ccc(OC)cc1)CC2` the Percent Effect was 6.49%. Work on `CCOc1ncccc1CNC(=O)Nc1ccc(N(C)C)nc1` yielded a Percent Effect of 2.6%. `Cc1nc(C)n(CC2CN(CCOCC(F)(F)F)CCO2)n1` (stereo not drawn) gave a Percent Effect of 0%. Molecule `CN(CCNC(=O)c1scnc1Cl)c1ccccc1` has a Percent Effect of 10.7%. With `Cc1[nH]ncc1C(=O)N1CCN(CC(O)C(C)(C)C)CC1` (stereo not drawn) the Percent Effect was 17.9%. `CCn1ccnc1CNCC1CCCN1c1cc(NC)ncn1` (stereo not drawn) gave a Percent Effect of 0%. For `Cc1[nH]c2ccccc2c1-c1ccnc(NCCN2CCOCC2)n1`, the Percent Effect was 5.33%. Molecule `COc1cc(S(=O)(=O)N2CCCc3ccccc32)cc(C(=O)O)c1OC` has a Percent Effect of 0%. `CN(C)C[C@H]1OC[C@@H]2CCN(S(=O)(=O)c3cccs3)C[C@@H]21` was tested, and the Percent Effect was 1.3%. For `COc1ccc(OC)c(C2CCN(Cc3nc(C)n4ccccc34)C2)c1` (stereo not drawn), the Percent Effect was -2.7%. Molecule `Cc1cccc(C(=O)N2C[C@@H](OCc3cccnc3)[C@H]3OCCC[C@@H]32)n1` has a Percent Effect of 11.7%. `Cc1ccc(Cl)cc1N1CCC(CNC(=O)CCn2ccnn2)C1` (stereo not drawn) was tested, and the Percent Effect was 12.8%. `CC(C(=O)N1CCCC1)N1CCC(c2nccn2CC2CCC2)CC1` (stereo not drawn) gave a Percent Effect of 0%. `O=C(CSc1ccc(F)c(F)c1)NS(=O)(=O)c1ccc2c(c1)OCCO2` was tested, and the Percent Effect was 2.56%. In the case of `CCCc1cc(C(=O)N2CCOC(c3nc(-c4cccs4)no3)C2)no1` (stereo not drawn), the Percent Effect is reported as 9.33%. In the case of `O=C(Nc1ccccc1)C1=CC2(CCNCC2)c2ccccc21`, the Percent Effect is reported as 9.09%. For `CCCn1nc2c(cc1=O)CN(CC(=O)Nc1ccncc1)CC2`, the Percent Effect was 10.4%. Work on `c1ccc(CNC2CCc3ncnn3C2)nc1` (stereo not drawn) yielded a Percent Effect of 12.8%. In the case of `Cc1n[nH]c(=O)c2c(NC(=O)CN3CCCC(C(F)(F)F)C3)oc(C)c12` (stereo not drawn), the Percent Effect is reported as 23.1%. `CCn1c(C)cc(C(=O)N2CCCC(n3nc(C)nc3C)C2)c1C` (stereo not drawn) was tested, and the Percent Effect was 12.8%. `N#Cc1ccccc1OCCN1CCn2c(nnc2C2CC2)C1` showed a Percent Effect of 2.67%. `O=C(NCCC1=CCCCC1)C1CCN(c2ccc3nncn3n2)CC1` gave a Percent Effect of 10.8%. In the case of `c1ccc(-c2cnc(CNC3CCCN(c4cccnn4)C3)o2)cc1` (stereo not drawn), the Percent Effect is reported as -23.1%. In the case of `COc1ccc(C(=O)N2CC[C@H](CO)[C@H](O)C2)c(C)c1`, the Percent Effect is reported as 5.41%.

Each molecule was assayed against Sialic acid-binding Ig-like lectin 9 (Homo sapiens) (UniProt Q9Y336) (assay: Hs-Siglec9 ALPHAscreen SOP 20170721). Details: 10 µM.
Sequence of Sialic acid-binding Ig-like lectin 9 (Homo sapiens) (Q9Y336 whole entry): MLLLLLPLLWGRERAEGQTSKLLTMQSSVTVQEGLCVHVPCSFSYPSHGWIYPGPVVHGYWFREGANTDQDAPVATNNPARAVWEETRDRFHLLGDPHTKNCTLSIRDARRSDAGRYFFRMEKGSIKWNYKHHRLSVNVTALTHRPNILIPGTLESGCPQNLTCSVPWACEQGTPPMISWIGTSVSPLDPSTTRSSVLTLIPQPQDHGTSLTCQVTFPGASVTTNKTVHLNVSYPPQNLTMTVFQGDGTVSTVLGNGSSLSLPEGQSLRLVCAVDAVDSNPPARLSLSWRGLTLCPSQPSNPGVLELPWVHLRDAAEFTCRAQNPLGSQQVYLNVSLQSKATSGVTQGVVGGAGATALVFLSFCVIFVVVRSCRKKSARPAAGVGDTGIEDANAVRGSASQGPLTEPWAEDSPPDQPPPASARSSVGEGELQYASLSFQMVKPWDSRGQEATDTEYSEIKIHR
Parameters: scale not given: direction of the effect not stated beside the values
`CCc1noc(C(C)N2CCN(Cc3nnc(C4CC4)o3)CC2)n1` (stereo not drawn) gave a Percent Effect of -2.35%. For `CN(C)CCN1CCCC12CCN(C(=O)c1cnccn1)CC2`, the Percent Effect was 2.72%. Work on `CC(C)(C)c1n[nH]c(C2CN(C(=O)CCc3cscn3)CCO2)n1` (stereo not drawn) yielded a Percent Effect of 15.8%. `Cc1nn2cccnc2c1C(=O)N1CCCC(n2ccnc2)C1` (stereo not drawn) gave a Percent Effect of -7.92%. `Cc1ccc2oc(C(=O)N3CCCC(c4noc(C)n4)C3)cc2n1` (stereo not drawn) was tested, and the Percent Effect was 1.38%. `CN1CC(c2ccccc2)CC12CCN(C(=O)c1c(Cl)cnn1C)CC2` (stereo not drawn) showed a Percent Effect of 9.49%. For `O=C(NCC1CC1)C1CCC2(CCN(C(=O)c3ccccn3)CC2)O1` (stereo not drawn), the Percent Effect was -0.0517%. For `CC(C)CN1CCN(C(=O)NCc2cccnc2-n2cccn2)CC1`, the Percent Effect was -3.1%. In the case of `Fc1ccc(-c2n[nH]cc2-c2ccnc(NCCN3CCCC3)n2)cc1`, the Percent Effect is reported as -4.6%. With `NCc1cn(-c2ccccc2C(=O)NCc2ccccc2)cn1` the Percent Effect was 1.6%. For `CC(C)CCC(=O)NC(C)c1nnc2n1CCCCC2` (stereo not drawn), the Percent Effect was 4.23%. With `CC(=O)N1CCCC1c1cc(N2CCN(C3CCCC3)CC2)cc(C)n1` (stereo not drawn) the Percent Effect was -8.17%. Molecule `O=C1CCC(C(=O)NCc2nn(-c3ccccc3)c3c2CCC3)CN1` (stereo not drawn) has a Percent Effect of -2.63%. Molecule `COc1ccc(CNCc2ccc(N3CCCCC3)nc2)cc1OC` has a Percent Effect of -8.85%. Molecule `CN1CC(=O)N(c2cnn(C)c2)CC12CCN(C(=O)c1ccsc1)C2` (stereo not drawn) has a Percent Effect of 3.75%. `CCN(C)c1ncnc2c1CCN(Cc1ccc(OC)cc1)CC2` gave a Percent Effect of -9.08%. Molecule `CCOc1ncccc1CNC(=O)Nc1ccc(N(C)C)nc1` has a Percent Effect of -6.42%. `Cc1nc(C)n(CC2CN(CCOCC(F)(F)F)CCO2)n1` (stereo not drawn) gave a Percent Effect of 2.9%. `CN(CCNC(=O)c1scnc1Cl)c1ccccc1` gave a Percent Effect of -1.26%. Work on `Cc1[nH]ncc1C(=O)N1CCN(CC(O)C(C)(C)C)CC1` (stereo not drawn) yielded a Percent Effect of -6.77%. With `CCn1ccnc1CNCC1CCCN1c1cc(NC)ncn1` (stereo not drawn) the Percent Effect was 1.76%. `Cc1[nH]c2ccccc2c1-c1ccnc(NCCN2CCOCC2)n1` showed a Percent Effect of -2.88%. `COc1cc(S(=O)(=O)N2CCCc3ccccc32)cc(C(=O)O)c1OC` was tested, and the Percent Effect was 10.6%. Molecule `CN(C)C[C@H]1OC[C@@H]2CCN(S(=O)(=O)c3cccs3)C[C@@H]21` has a Percent Effect of 12.5%. With `COc1ccc(OC)c(C2CCN(Cc3nc(C)n4ccccc34)C2)c1` (stereo not drawn) the Percent Effect was 16.9%. `Cc1cccc(C(=O)N2C[C@@H](OCc3cccnc3)[C@H]3OCCC[C@@H]32)n1` was tested, and the Percent Effect was -6.23%. In the case of `Cc1ccc(Cl)cc1N1CCC(CNC(=O)CCn2ccnn2)C1` (stereo not drawn), the Percent Effect is reported as -5.81%. With `CC(C(=O)N1CCCC1)N1CCC(c2nccn2CC2CCC2)CC1` (stereo not drawn) the Percent Effect was -0.943%. Work on `O=C(CSc1ccc(F)c(F)c1)NS(=O)(=O)c1ccc2c(c1)OCCO2` yielded a Percent Effect of -9.59%. `CCCc1cc(C(=O)N2CCOC(c3nc(-c4cccs4)no3)C2)no1` (stereo not drawn) was tested, and the Percent Effect was 6.29%. `O=C(Nc1ccccc1)C1=CC2(CCNCC2)c2ccccc21` was tested, and the Percent Effect was 1.86%. `CCCn1nc2c(cc1=O)CN(CC(=O)Nc1ccncc1)CC2` was tested, and the Percent Effect was 6.89%. For `c1ccc(CNC2CCc3ncnn3C2)nc1` (stereo not drawn), the Percent Effect was -14.6%. `Cc1n[nH]c(=O)c2c(NC(=O)CN3CCCC(C(F)(F)F)C3)oc(C)c12` (stereo not drawn) was tested, and the Percent Effect was -19.8%. Molecule `CCn1c(C)cc(C(=O)N2CCCC(n3nc(C)nc3C)C2)c1C` (stereo not drawn) has a Percent Effect of -10.5%. For `N#Cc1ccccc1OCCN1CCn2c(nnc2C2CC2)C1`, the Percent Effect was -0.123%. Molecule `O=C(NCCC1=CCCCC1)C1CCN(c2ccc3nncn3n2)CC1` has a Percent Effect of -2.17%. Work on `c1ccc(-c2cnc(CNC3CCCN(c4cccnn4)C3)o2)cc1` (stereo not drawn) yielded a Percent Effect of 5.28%. Molecule `COc1ccc(C(=O)N2CC[C@H](CO)[C@H](O)C2)c(C)c1` has a Percent Effect of 10.7%.
